# According to the supplement of paper PMC3545927:
# The other results are listed elsewhere or left out. No count for the full screen is at hand.
# B1: HC1819 (peptide)
# chain: CADPMEECSQAGNASASA
# B2: HC2445 (peptide)
# chain: CAELEVPCHRAGNASASA
# B3: HC1478 (peptide)
# chain: CAMGFSYDTRAGNASASA
# B4: HC1866 (peptide)
# chain: CATTMCSGSWAGNASASA
# B5: HC2090 (peptide)
# chain: CAVVCCSMSVAGNASASA
# B6: FS-3084 (peptide)
# chain: CARSKRGTEDAGNASASA
# B7: FS-2523 (peptide)
# chain: CARSKRALENAGNASASA
# B8: FS-1691 (peptide)
# chain: CARDKRKLGAAGNASASA
# B9: FS-2306 (peptide)
# chain: CARSKRRDANAGNASASA
# B10: FS-2205 (peptide)
# chain: CARDKRKQRQAGNASASA
# B11: FS-1929 (peptide)
# chain: CARSKRIWLDAGNASASA
# B12: FS-2525 (peptide)
# chain: CARSKRVLWDAGNASASA
# B13: CS6 (peptide)
# chain: CADGPDGPEEAGNASASA
# B14: HC872 (peptide)
# chain: CAVSVIPTSGAGNASASA
# B15: HC250 (peptide)
# chain: CALALLSCLTAGNASASA
# B16: FS-580 (peptide)
# chain: CAASIRHARFAGNASASA
# B17: FS-1586 (peptide)
# chain: CAASPRVARFAGNASASA
# B18: FS-220 (peptide)
# chain: CADAARVARFAGNASASA
# B19: HC747 (peptide)
# chain: CAAGHAVGIFAGNASASA
# B20: FS-379 (peptide)
# chain: CASCQRRTRFAGNASASA
# B21: HC1130 (peptide)
# chain: CADAAARVTAAGNASASA
# B22: FS-1309 (peptide)
# chain: CAASHRSTRFAGNASASA
# B23: HC2358 (peptide)
# chain: CAEVTCHRPSAGNASASA
# B24: HC2540 (peptide)
# chain: CASTPCSCHLAGNASASA
# B25: HC2079 (peptide)
# chain: CAVVCCSMPYAGNASASA
# B26: HC1773 (peptide)
# chain: CAMEECSQHRAGNASASA
# B27: HC677 (peptide)
# chain: CAAQQTRGLLAGNASASA
# Biological target: furin, P09958
# Sequence (P09958 whole entry): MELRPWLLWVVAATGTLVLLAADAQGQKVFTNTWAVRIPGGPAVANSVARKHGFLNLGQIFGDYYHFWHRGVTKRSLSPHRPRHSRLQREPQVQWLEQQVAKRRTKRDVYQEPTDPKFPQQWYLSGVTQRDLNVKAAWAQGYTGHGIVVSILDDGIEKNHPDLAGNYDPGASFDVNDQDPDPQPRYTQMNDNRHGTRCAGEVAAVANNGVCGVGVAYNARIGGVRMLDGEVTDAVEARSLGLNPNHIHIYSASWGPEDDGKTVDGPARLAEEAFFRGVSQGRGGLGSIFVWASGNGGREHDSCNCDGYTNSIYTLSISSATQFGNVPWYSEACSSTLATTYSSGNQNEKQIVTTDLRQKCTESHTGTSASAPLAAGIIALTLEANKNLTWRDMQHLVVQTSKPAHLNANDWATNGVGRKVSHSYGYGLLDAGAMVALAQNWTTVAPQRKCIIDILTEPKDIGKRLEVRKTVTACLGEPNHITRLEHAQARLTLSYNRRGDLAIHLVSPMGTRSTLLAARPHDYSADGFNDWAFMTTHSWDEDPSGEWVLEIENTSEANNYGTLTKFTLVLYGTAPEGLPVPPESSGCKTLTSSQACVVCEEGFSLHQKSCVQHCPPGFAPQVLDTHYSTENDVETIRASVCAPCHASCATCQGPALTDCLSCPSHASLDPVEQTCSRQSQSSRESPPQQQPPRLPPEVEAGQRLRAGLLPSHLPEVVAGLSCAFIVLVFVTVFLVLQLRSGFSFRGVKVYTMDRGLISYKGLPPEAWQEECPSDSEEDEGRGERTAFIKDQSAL
# Test: furin cleavage Z-score vs untreated control; higher = more cleavage, active = 3.5 or more, inactive = 1 or less, 8 variable residues between constant flanks
# Procedure: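 Multiplexed peptide-cDNA fusion cleavage assay. 8-mer variable peptides flanked by constant Cys-Ala (N-term) and Ala-Gly-Asn-Ala-Ser-Ala-Ser-Ala (C-term) and conjugated to a cDNA oligonucleotide were bead-immobilised via the N-terminus. They were treated with purified furin at a 1:10 enzyme:substrate ratio in 50 mM HEPES pH 7.5, 1 mM CaCl2, 100 mM NaCl for 7.5, 15 or 30 min. Released cDNA was counted by next-generation sequencing, and log counts versus no-furin controls were lowess-adjusted and converted to robust Z-scores.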
Sequence,furin cleavage Z-score (7.5 min),furin cleavage Z-score (15 min),furin cleavage Z-score (30 min)
B1,0.273 (inactive),-1.88 (inactive),-0.65 (inactive)
B2,0.172 (inactive),0.852 (inactive),0.435 (inactive)
B3,-0.658 (inactive),-1.06 (inactive),-0.421 (inactive)
B4,-0.934 (inactive),-1.58 (inactive),-0.286 (inactive)
B5,-0.627 (inactive),0.955 (inactive),1.16
B6,8.96 (active),9.33 (active),8.39 (active)
B7,9.22 (active),11 (active),8.18 (active)
B8,-0.964 (inactive),0.648 (inactive),1.45
B9,-0.438 (inactive),0.401 (inactive),2.07
B10,1.77,4.76 (active),3.43
B11,0.312 (inactive),0.0956 (inactive),0.362 (inactive)
B12,-1.38 (inactive),-1.33 (inactive),-0.22 (inactive)
B13,-0.625 (inactive),-0.697 (inactive),0.000165 (inactive)
B14,-1.15 (inactive),-1.43 (inactive),-0.759 (inactive)
B15,0.23 (inactive),0.192 (inactive),0.0802 (inactive)
B16,4.24 (active),6.42 (active),7.16 (active)
B17,7.18 (active),7.05 (active),9.24 (active)
B18,1.88,3.12,3.56 (active)
B19,0.991 (inactive),-0.922 (inactive),-0.149 (inactive)
B20,-0.682 (inactive),1.81,2.4
B21,-0.857 (inactive),-0.374 (inactive),-0.0041 (inactive)
B22,0.749 (inactive),3.07,5.05 (active)
B23,0.503 (inactive),1.09,-0.419 (inactive)
B24,-2.32 (inactive),-0.121 (inactive),-0.978 (inactive)
B25,1.07,1.5,0.76 (inactive)
B26,0.467 (inactive),0.921 (inactive),2.83
B27,-1.39 (inactive),-0.431 (inactive),0.105 (inactive)
